Source: ChEMBL document CHEMBL3988442, “University of Dundee, Small-Polar-MMV Screening Library” (2021)
Hit rate of the full screen: of about 48,000 compounds, about 13,000 (27%) showed an effect of 50% or more. The list shows a part of the results.

These compounds were tested on Wolbachia pipientis (assay: Anti-Wolbachia Cell-Based Screen). Details: 5 µM.
Assay type: functional
Set-up: scale not given: in the data most compounds retested in dose-response had high values

In order of falling “Percent Effect” value:
1. c1csc(N2CCCN(c3ncnc4sccc34)CC2)n1  165.2%
2. CCS(=O)(=O)N1C[C@@H](C(=O)NC(C)C)[C@@]2(Cc3ccccc3C(=O)N2)C1  141.4%
3. c1csc(N2CCN(c3ncnc4sccc34)CC2)n1  140.7%
4. CC(C)NC(=O)[C@@H]1CN(C(=O)C2CC2)C[C@]12Cc1ccccc1C(=O)N2  129.2%
5. CCOC[C@@H]1CCC[C@]12CN(S(=O)(=O)c1cn(C)cn1)CCO2  118.4%
6. COCC1N(S(=O)(=O)c2cn(C)cn2)[C@H]2CC[C@]1(O)CC2 (stereo partly specified)  116.2%
7. COC[C@@H]1CCC[C@]12CN(S(=O)(=O)c1cn(C)cn1)CCO2  112.9%
8. CC(C)OC[C@H]1CCC[C@]12CN(S(=O)(=O)c1cn(C)cn1)CCO2  110%
9. CCOC1COC2(CCN(Cc3cccc(C)n3)CC2)C1.O=C(O)C(F)(F)F (stereo unspecified)  109.8%
10. Cn1cc(CN2CCC[C@]3(C[C@H](Oc4ncccc4F)CO3)C2)cn1.O=C(O)C(F)(F)F.O=C(O)C(F)(F)F  108.2%
11. CCOC1COC2(CCN(c3ccccn3)CC2)C1.O=C(O)C(F)(F)F (stereo unspecified)  106.9%
12. Cn1cc(CN2CCC[C@]3(C[C@@H](Oc4ncccc4F)CO3)C2)cn1.O=C(O)C(F)(F)F.O=C(O)C(F)(F)F  104.4%
13. CCOC1COC2(CCN(c3ncc(C)cn3)CC2)C1 (stereo unspecified)  100.2%
14. COCC1CC2(CCN(c3cccc(C)n3)CC2)CN1c1ncccn1.O=C(O)C(F)(F)F (stereo unspecified)  95.56%
15. CCOC1COC2(CCN(C(=O)c3cccc(C)n3)CC2)C1.O=C(O)C(F)(F)F (stereo unspecified)  94.67%
16. CCOC1COC2(CCN(c3cccc(C)n3)CC2)C1.O=C(O)C(F)(F)F (stereo unspecified)  89.3%
17. CSc1ccc(-c2nc(CN3CCC(NC(C)=O)CC3)c(C)o2)cc1  26.44%
18. Cc1nc(CN2CCc3nc(NC(C)C)nc(C)c3C2)cs1  12.48%
19. CCN(CC)C(=O)CCNC(=O)Cc1nc(-c2ccco2)oc1C  11.44%
20. CCS(=O)(=O)N1CCC2(CC1)CC(Oc1ccccn1)CO2.O=C(O)C(F)(F)F (stereo unspecified)  11.25%
21. CN(C)C(=O)COC1COC2(CCN(c3cnccn3)CC2)C1.O=C(O)C(F)(F)F (stereo unspecified)  7.565%
22. CN(C)C(=O)COC1COC2(CCN(c3ncccn3)CC2)C1 (stereo unspecified)  5.74%
23. CC(C)NC(=O)C1CN(C(=O)c2ccco2)CC12CCOCC2 (stereo unspecified)  3.507%
24. O=C(O)C(F)(F)F.O=C(O)C(F)(F)F.c1ccc(O[C@H]2CO[C@@]3(CCN(Cc4ccc5c(c4)OCO5)C3)C2)nc1  2.667%
25. Cc1cccc(COC2COC3(CCN(S(C)(=O)=O)CC3)C2)n1.O=C(O)C(F)(F)F (stereo unspecified)  2.01%
26. Cc1cccc(CO[C@@H]2CO[C@@]3(CCN(S(=O)(=O)N(C)C)C3)C2)n1.O=C(O)C(F)(F)F  0.8682%
27. CO[C@@H]1CCN(S(=O)(=O)c2cn(C)cn2)[C@H]1Cc1ccccc1  -1.543%
28. CN(C)C(=O)COC1COC2(CCN(c3cccc(F)c3)CC2)C1.O=C(O)C(F)(F)F (stereo unspecified)  -1.854%
29. O=C(c1cnccn1)N1CCN2C[C@H](OCC3CC3)C[C@H]2C1  -2.249%
30. O=C(c1ccno1)N1CCN2C(=O)N(Cc3ccc(F)cc3)C[C@H]2C1  -2.469%
31. CCS(=O)(=O)N1CCC2(CC1)CC(COC)N(c1ncccn1)C2.O=C(O)C(F)(F)F (stereo unspecified)  -2.955%
32. CO[C@@H]1CC[C@H]2[C@H]1OCCN2S(=O)(=O)c1cn(C)cn1  -3.329%
33. N#Cc1ccc(N2CCN(c3nccs3)CC2)nc1  -4.592%
34. Cc1nc(CN2CCCC(N(C)Cc3nc(CC(C)C)no3)C2)no1 (stereo unspecified)  -5.621%
35. COC[C@H]1CCC[C@]12CN(S(=O)(=O)c1cccs1)CCO2  -5.962%
36. CN(CC(=O)N1CCCC1)C(=O)c1cccn1CCc1ccccc1  -6.272%
37. Cc1cc2cc(CNC3CCN(CC4CCOC4)CC3)oc2cc1C (stereo unspecified)  -8.178%
38. O=C(O)C(F)(F)F.O=C(c1cnoc1)N1CCC[C@]2(C[C@H](Oc3ncccc3F)CO2)C1  -8.736%
39. CC(C)NC(=O)C1CN(C(=O)c2cccs2)CC12CCOCC2 (stereo unspecified)  -10.16%
40. COCCN1CCC2(CC1)CC(COC)N(c1ncccn1)C2.O=C(O)C(F)(F)F.O=C(O)C(F)(F)F (stereo unspecified)  -10.3%
41. CCN1CCO[C@]2(CCC[C@H]2COCc2csc(C)n2)C1.O=C(O)C(F)(F)F.O=C(O)C(F)(F)F  -10.73%
42. COC[C@@H]1CCC[C@]12CN(S(=O)(=O)c1cccs1)CCO2  -10.75%
43. CCC[C@@H](NC(N)=O)C(=O)N1Cc2ccccc2-c2ccccc2C1  -11.77%
44. CS(=O)(=O)N1CCC[C@]2(C[C@@H](Oc3ncccc3F)CO2)C1.O=C(O)C(F)(F)F  -13.76%
45. CCN(C)C(=O)c1cnc(-c2noc3cc(N4CCCCC4)ccc23)s1  -13.96%
46. CN(C)S(=O)(=O)N1CC[C@]2(C[C@H](Oc3ncccc3F)CO2)C1.O=C(O)C(F)(F)F  -14.15%
47. N#Cc1ccc(N2CCCN(c3nccs3)CC2)nc1  -14.61%
48. Cc1cnc(N2CCC3(CC2)CC(NS(C)(=O)=O)CO3)nc1 (stereo unspecified)  -15.37%
49. CC(C)C[C@@H]1N[C@H](C(=O)NC(C)C)Cc2c[nH]c3cccc1c23  -15.72%
50. CC(C)OC[C@H]1CCC[C@]12CN(S(=O)(=O)c1cccs1)CCO2  -17.54%
51. Cc1ccc(CNC2(Cc3cc(CO)on3)COC2)o1  -19.01%
52. CCOC1COC2(CCN(Cc3ccco3)CC2)C1.O=C(O)C(F)(F)F (stereo unspecified)  -20.65%
53. O=C(CS(=O)(=O)Cc1ccc(Br)cc1F)Nc1cn[nH]c1  -22.34%
54. CC(C)OC[C@H]1CCC[C@]12CN(S(=O)(=O)C1CC1)CCO2  -22.82%
55. Cc1noc(C(C)N2CCN(c3ncnc4sccc34)CC2)n1 (stereo unspecified)  -36.26%
56. CCc1nc(CN2CCCN(c3ncnc4sccc34)CC2)no1  -94.29%
